Data as given in PubChem BioAssay (NCI).
The panel holds about 83,000 compounds, 20% with a hit somewhere; the sample as a whole holds those more often.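 Treatment: one concentration, 48 hours, 96-well format. Scoring: percent growth, with anything below 10 considered active.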 Unmarked numbers belong to inactive results. Activity calls are given as the source filed them.

System: HL-60(TB) leukemia
Assay: NCI-60 one-dose screen, 48 h (100 = growth as untreated, 0 = no growth, -100 = all killed)
Details: 10 µM unless noted

SMILES	growth
COc1cc2nc3sc(C(=O)Nc4ccc(C(=O)OC(C)C)cc4)c(C(=O)Nc4ccc(Cl)cc4C)n3c(=O)c2cc1OC	90.2%
NS(=O)(=O)c1ccc(CCN=C=S)cc1	-2.31% (active)
O=C1N(c2ccccc2)C(=S)N[C@]12[C@H](c1ccccc1)C1CCCN1[C@]21C(=O)NC2C=CC(Cl)=C[C@H]21 (stereo not given in full)	81.5%
Cc1cc(NC(=O)c2ccc(C)c(Nc3nccc(-c4cccnc4)n3)c2)cc(-n2cnc(C)c2)c1	22.8%
CC(C)c1ccc(-n2c(=S)[nH]c3sc4cc(O)ccc4c3c2=O)cc1	99.4%
CCOc1cccc(/C=N/NC(=O)c2ccc(Nc3ccnc(C(F)(F)F)c3)cc2)c1O	37.7%
CCCNCC(=O)Nc1ccc(C(=O)OC(C)(C)CC)cc1	89.8%
CN(C)c1ccc(/C=C(\C#N)c2nc3ccccc3c(=O)[nH]2)cc1	108%
O=C1Nc2ccccc2/C1=C/C(=O)c1ccc(N2CCOCC2)cc1	49.8%
COc1ccc(C(=O)c2sc3nc4c(cc3c2N)CCCC4)cc1OC	11.4%
COc1ccc(S(=O)(=O)N2CC3(COC3)C2)cc1NC(=O)c1[nH]c(C)c2c1CCCCC2=O	-11% (active)
CC(=O)c1nn(-c2ccccc2)/c(=N/N=Cc2cn(-c3ccccc3)nc2-c2cc3ccccc3oc2=O)s1	102%
CCN(CC)CCOc1ccccc1C	101%
c1ccc(CSc2ncnc3nc[nH]c23)nc1	96.4%
COc1cccc(-c2nc3sccn3c2-c2ccnc(NCCNS(=O)(=O)c3ccccc3)n2)c1	69.9%
Nc1cc(O)cc2cccnc12	98.5%
Cc1ccc(Nc2cc(Cl)c([N+](=O)[O-])cc2[N+](=O)[O-])cc1	6.39% (active)
Cc1ncc(C(=O)Nc2ccc(CN3CCN(C)CC3)c(C(F)(F)F)c2)cc1C#Cc1c(N)ncc2ccccc12	-51.1% (active)
Cn1cc(-c2nonc2-c2cn(C)c3ccc(F)cc23)c2cc(F)ccc21	17.3%
O=[N+]([O-])c1ccc2c(c1)Cc1ccccc1-2	87%

SMILES	growth
C=CCOc1cccc(/C=C2\SC(=Nc3ccc(O)cc3)NC2=O)c1	-16.8% (active)
Cc1ncc(-c2ccoc2)c(NC2CCCCCC2)n1	96.1%
N#C/C(=C\c1c(-c2ccccc2)[nH]c2ccccc12)C(=O)c1ccccc1	2.79% (active)
CN1CCN(C(=O)OCCOCCOC(=O)N2CCN(C)CC2)CC1	98.2%
Cc1cc(C)n(-c2nnc3n2N=C(c2ccc(-c4ccccc4)cc2)CS3)n1	7.07% (active)
O=c1cc(CSc2nnc(-c3ccc(F)cc3)o2)c2ccc3ccccc3c2o1	99.9%
Cn1c(NCCc2ccc(O)c(O)c2)nc2c1c(=O)n(Cc1ccc(Cl)c(Cl)c1)c(=O)n2C	14.8%
O=C(COc1ccc(Cl)cc1)N1CCN(Cc2ccc3c(c2)OCO3)CC1	109%
O=[N+]([O-])c1ccc(N/N=C(\C(=N/Nc2ccc([N+](=O)[O-])cc2[N+](=O)[O-])c2ccccc2)c2ccccc2)c([N+](=O)[O-])c1	80.5%
C#CC[C@@H]1C[C@]2(C)[C@H]3CC=C4[C@H]5[C@@H](C)[C@H](C)CC[C@]5(C(=O)NCCCCCCCCN)CC[C@@]4(C)[C@]3(C)CC[C@H]2C(C)(C)[C@H]1OC(C)=O	-15.1% (active)
C=CC(=O)N[C@H](Cc1ccc(-c2cc(Cl)cc(Cl)c2)cc1)[C@H](O)[C@@H](O)C(=O)O	109%
COc1cccc(CCC2C(=O)CCCC2=O)c1	87.2%
N#CCC1=NC(c2cccs2)=Nc2ccccc2S1	90.9%
CCOC(=O)c1cc(C(=O)c2ccc(OC)c(OC)c2)n2c1ccc1ccccc12	99.8%
CCCN1C(=O)/C(=c2\sc3n(c2=O)NC2C(N=3)N(CC)C(=O)N2CC)c2ccccc21 (stereo not given)	-18.4% (active)
O=C(c1ccc(Cl)cc1)N1CCCCC1	98.7%
Clc1ccc(-c2cnc3c(-c4ccnc(N5CCNCC5)c4)cnn3c2)cc1	-33.7% (active)
Nc1ncc(-c2ccc3ncnc(Nc4ccc(F)c(Cl)c4)c3c2)cn1	103%
COc1ccc(/C=C/C(=O)c2ccc(NC(=O)CSc3nnc(-c4ccc(OC)c(OC)c4)n3-c3ccccc3)cc2)cc1	54.8%
COc1cc(C(C)(C)C)cc(OC)c1C(O)(c1c(OC)cc(C(C)(C)C)cc1OC)c1c(OC)cc(C(C)(C)C)cc1OC	-63.7% (active)
